High-throughput results from PubChem BioAssay.
Pol kappa inh-1 – DNA polymerase kappa (human) inhibition; Q9UBT6; purified Pol kappa, fluorescent DNA synthesis assay, 10 min; Potency, µM (doses to about 107 µM), inactives show at the highest dose activity, negative = inhibition, actives largely listed as inhibitors; 400,000 tested, 0.53% active; AID 588579; also: potency is read from the fitted curve at half-maximal effect; % is scaled to controls: 0 for no effect and ±100 for the full control effect
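10 nM Pol kappa preincubated 15 min at room temperature with compounds, then reaction started with substrate at 50 nM final. Fluorescence read kinetically at 0 and 10 min; buffer-only wells served as negative control.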
Pol eta inh-1 – blocks human DNA polymerase eta activity. Q9Y253. recombinant Pol eta, fluorescent DNA replication assay. Potency, µM (top dose mostly 114 µM), inactives show at the top dose activity change, negative = inhibition, hits mostly inhibitors. 390,000 tested, 1.2% active; also: potency is read from the fitted curve at half-maximal effect; % is scaled to controls: 0 for no effect and ±100 for the full control effect
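Fluorescent replication assay: 50 nM final substrate added after a 15 min room-temperature compound preincubation with 10 nM enzyme. Signal taken at 0 min and again at 10 min.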
Pol iota inh – inhibitors of human DNA polymerase iota. 390,000 tested, 1% active. Potency, µM (titrated, usually from 115 µM), for the others: at the top dose activity, negative = inhibition, usual class: inhibitors. Pol iota fluorescent replication assay, 10 min. Q9UNA4; also: potency is read from the fitted curve at half-maximal effect
Target sequence (Q9UNA4 whole entry, looked up): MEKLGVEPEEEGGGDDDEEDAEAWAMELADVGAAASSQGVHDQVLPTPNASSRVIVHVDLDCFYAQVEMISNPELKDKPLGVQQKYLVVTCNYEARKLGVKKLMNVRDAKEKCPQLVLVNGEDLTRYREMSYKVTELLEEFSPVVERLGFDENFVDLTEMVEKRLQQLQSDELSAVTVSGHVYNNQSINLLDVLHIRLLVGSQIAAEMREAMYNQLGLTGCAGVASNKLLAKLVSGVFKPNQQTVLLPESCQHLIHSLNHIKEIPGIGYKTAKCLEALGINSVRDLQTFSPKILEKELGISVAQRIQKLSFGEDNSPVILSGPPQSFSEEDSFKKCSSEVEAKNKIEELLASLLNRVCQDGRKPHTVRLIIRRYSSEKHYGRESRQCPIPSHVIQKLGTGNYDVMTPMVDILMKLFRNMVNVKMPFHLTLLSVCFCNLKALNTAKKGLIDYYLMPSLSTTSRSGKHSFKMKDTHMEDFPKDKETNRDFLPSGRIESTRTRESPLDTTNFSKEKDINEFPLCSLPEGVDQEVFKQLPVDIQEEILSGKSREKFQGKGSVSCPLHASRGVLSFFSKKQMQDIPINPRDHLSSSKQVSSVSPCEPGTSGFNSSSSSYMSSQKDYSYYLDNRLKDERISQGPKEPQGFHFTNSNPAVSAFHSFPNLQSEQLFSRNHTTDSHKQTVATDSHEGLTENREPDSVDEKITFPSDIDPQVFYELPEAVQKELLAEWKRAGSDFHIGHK
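Pol iota at 10 nM preincubated 15 min with compounds at room temperature; reaction started with fluorescent substrate, 50 nM final. Fluorescence read kinetically at 0 and 10 min; buffer-only wells as negative control.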
WRN helicase inh – WRN helicase (human) inhibition | Q14191 | WRN helicase unwinding, fluorescent forked duplex, kinetic | Potency, µM (titrated, usually from 114 µM), inactives show at the highest dose activity change, negative = inhibition, most hits filed as inhibitors | 360,000 tested, 0.46% active | AID 651768; also: potency is read from the fitted curve at half-maximal effect; % is scaled to controls: 0 for no effect and ±100 for the full control effect; nearly all actives have a fitted effect of over 55% in size
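Enzyme (20 nM final) and test compound sit together 15 min at room temperature before substrate addition. Substrate is a single-forked duplex oligonucleotide (100 nM) labelled with fluorophore and quencher, with 2 mM ATP; helicase unwinding raises red fluorescence, read kinetically.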
POLB inh – inhibitors of human DNA polymerase beta | Pol beta primer extension/strand displacement, fluorescence kinetic | Potency, µM (doses to about 114 µM), for the others: at the highest dose activity change, negative = inhibition, actives largely listed as inhibitors | 340,000 tested, 1.3% active; also: potency is read from the fitted curve at half-maximal effect; % is scaled to controls: 0 for no effect and ±100 for the full control effect
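Kinetic readout of DNA synthesis with strand displacement by Pol beta. Compound and 10 nM enzyme sit 15 min at room temperature; 50 nM substrate starts the reaction, read immediately and at 10 min.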
PI5P4Ka inh – blocks human PI5P4K alpha kinase activity. PI5P4Kalpha enzyme, ADP-Glo luminescence, 60 min; hits give low values. P48426. 330,000 tested, 1.2% active. max response, %. AID 652105; active = max response of -50% or lower; inconclusive = between -30% and -50%; inactive = -30% or higher; also: value at the top dose of about 77 µM; % is scaled to controls: 0 for no effect and ±100 for the full control effect
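Controls without substrate or without enzyme flank wells where PI5P4Kalpha converts substrate using 5 microM ATP (final). Incubation lasts 60 minutes at room temperature; ADP formed is read by ADP-Glo luminescence.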
PGK validate – validation of Trypanosoma brucei phosphoglycerate kinase inhibitors; shares compounds with Pol kappa inh-1; TbPGK coupled GAPDH assay, Kinase-Glo luminescence; Potency, µM (series often up to 57.5 µM), inactives show top-dose activity change, negative = inhibition, usual class: inhibitors; 500 tested, 79% active; AID 686980; also: potency is read from the fitted curve at half-maximal effect; % is scaled to controls: 0 for no effect and ±100 for the full control effect; nearly all actives have a fitted effect of over 65% in size
Pol iota confirm – Confirm cherry-picked inhibitors of human polymerase iota; shares compounds with Pol kappa inh-1; Pol iota primer extension, TAMRA/BHQ fluorescence; Potency, µM, hits mostly inhibitors; 1,500 tested, 77% active; AID 720496; also: potency is read from the fitted curve at half-maximal effect
GALK inh confirm – confirmation of human galactokinase (GALK) inhibitors; shares compounds with Pol eta inh-1; purified GALK, Kinase-Glo ATP depletion luminescence; Potency, µM (titrated, usually from 115 µM), without a hit: top-dose activity, negative = inhibition, actives largely listed as inhibitors; 150 tested, 70% active
GALK redox cs – generates H2O2 by redox cycling, flagging GALK artifacts | Potency, µM (highest dose often 115 µM), inactives show at the top dose activity change, negative = H2O2 signal, actives largely listed as inhibitors | Phenol red-HRP H2O2 redox cycling, absorbance 600 nm | 150 tested, 40% active | shares compounds with Pol eta inh-1
HEK293 viability – reduces HEK-293 cell viability in GALK counter-screen. shares compounds with Pol eta inh-1. HEK-293 viability, ATP luminescence (CellTiter-Glo), 24/48 h. Potency, µM (titrated, usually from 46.1 µM), inactives show top-dose activity change, negative = cytotoxicity, most hits filed as inhibitors. 170 tested, 10% active. AID 2547; also: potency is read from the fitted curve at half-maximal effect; % is scaled to controls: 0 for no effect and ±100 for the full control effect
Pol kappa inh-2 – Pol kappa (human) inhibition, cherry-pick confirmation; shares compounds with Pol eta inh-1; purified Pol-kappa, fluorescent strand-displacement substrate; Potency, µM, most hits filed as inhibitors; 920 tested, 76% active; also: potency is read from the fitted curve at half-maximal effect
Pol eta inh-2 – confirmation of human DNA polymerase eta inhibitors. Pol eta primer extension, TAMRA/BHQ fluorescence, 10 min. 2,600 tested, 64% active. Potency, µM, actives largely listed as inhibitors. AID 720502. shares compounds with Pol eta inh-1; also: potency is read from the fitted curve at half-maximal effect
An asterisk follows results filed as active; u = inconclusive; x = no result given; [ ] = remark or other dose. Only some compounds are listed: those with a hit (about 2.8% of all), similar ones and a draw of the others. Unless noted, calls follow the shape of the dose curve; as a rule, active = well fitted curve in the direction sought with a large enough effect; inconclusive = small, poorly fitted or top-dose-only effect, or another doubt; inactive = no such curve, though single readings can be large; an effect the other way counts as inactive or inconclusive.

SMILES	Pol kappa inh-1	Pol eta inh-1	Pol iota inh	WRN helicase inh	POLB inh	PI5P4Ka inh	Pol iota confirm	Pol eta inh-2	others
Cc1ccc(CN2C(=O)N/C(=C\c3ccc(-c4ccc(C(=O)O)cc4C)o3)C2=O)cc1	79.4µM*	17.8µM*	-94.8%	u	20µM*	-22.6	21.2*	26.9*
CCN1/C(=C/C=C/c2oc3ccc(-c4ccccc4)cc3[n+]2CC)Oc2ccc(-c3ccccc3)cc21	u	u	u	4.74µM*	79.4µM*	-57.1*	29.9*	21.3*	Pol kappa inh-2=37.7*
CC1(C)CC(=O)C2=C(C1)NC(Nc1nc3ccccc3o1)=NC21CCCC1	0.1%	-10.7%	5.6%	-2.4%	2.3%	x	x	x	GALK inh confirm=u;GALK redox cs=-22.4%;HEK293 viability=1.4%
O=C(N/N=C/c1c[nH]c2ccc(Br)cc12)c1ccncc1	-23.7%	u	56.2µM*	u	u	-4.6	67*	x
CCc1ccccc1NC(=O)CN1CCN(C(=O)c2ccc(OCc3cn4ccccc4n3)cc2)CC1	-7.1%	-17.8%	21.7%	-6.5%	x	0.5	x	x
CCOc1ccccc1NC(=O)COc1cccc2c(=O)n(CCOC)ccc12	1.0%[60.1 µM]	-15.9%	28.5%	x	0.6%	x	x	x
Cc1ccc(C)c(SCC(=O)OCC(=O)c2ccco2)c1	u	35.5µM*	20µM*	u	22.4µM*	x	u	u
COCCCNC(=O)CSc1nc2cc3c(cc2c(=O)n1CCCC(=O)NCc1ccc2c(c1)OCO2)OCO3	-6.2%[60.1 µM]	13.2%	1.5%	x	1.7%	x	x	x
Cc1c2ccccc2cc[n+]1C	-1.9%	x	30.1%	x	x	x	x	x
CCS(=O)(=O)c1ccc2oc(Nc3ccc(OC)cc3)nc2c1	-1.6%	-24.7%	28.7%	-13.6%	-11.2%	-1.2	x	x
O=C(O)CCCN1C(=O)/C(=C\c2ccc(-c3nc4ccccc4s3)o2)SC1=S	u	15.8µM*	u	-35.4%[11.6 µM]	15.8µM*	-19.5	x	33.8*	PGK validate=u
CN(C)c1cc(Cl)c2nonc2c1N	-22.5%	79.4µM*	10µM*	-1.7%[11.6 µM]	-26.1%	-9.7	75.2*	75.7*	GALK inh confirm=21.1µM*;GALK redox cs=11.9µM*;HEK293 viability=19.4%
CCOC(=O)c1cccc(NS(=O)(=O)c2cc3c(cc2C)NC(=O)CO3)c1	2.9%	-20.1%	38.2%	x	1.0%	x	x	x
